TDP1 cell CPT: DT40-hTDP1 cell growth loss with CPT | chicken DT40 Tdp1-/-;hTDP1 cells + 20 nM CPT, ATP luminescence, 48 h | Potency, µM (titrated, usually from 46.2 µM), without a hit: top-dose activity change, negative = growth inhibition, hits mostly inhibitors | 12% of 420,000 active | AID 686979; note: nearly all actives have a fitted effect of over 55% in size
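Chicken DT40 Tdp1-/- cells stably complemented with human TDP1 were seeded at 400 cells/well in medium containing 20 nM camptothecin, exposed to pin-transferred compounds, and grown at 37 °C for at least 48 hr. Viability was read as ATP luminescence.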
TDP1 cell noCPT: qHTS for Inhibitors of human tyrosyl-DNA phosphodiesterase 1 (TDP1): qHTS in cells in absence of CPT | Potency, µM (top dose mostly 46.2 µM), for the others: top-dose activity change, negative = growth inhibition, most hits filed as inhibitors | 15% of 420,000 active | AID 686978, 2013 | DT40 Tdp1-/- hTDP1 cells, no CPT, ATP luminescence, 48 h; note: nearly all actives have a fitted effect of over 55% in size
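Stably hTDP1-transfected Tdp1-null chicken DT40 cells were treated with library compounds minus camptothecin and grown for at least 48 hr at 37 °C, after which cellular ATP was quantified by luminescence.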
TDP1 block: TDP1 (human) enzyme inhibition. Q9NUW8. recombinant TDP1, AlphaScreen DNA substrate cleavage. Potency, µM (top dose mostly 130 µM), for the others: at the highest dose activity change, negative = inhibition, hits mostly inhibitors. 0.28% of 350,000 active; note: nearly all actives have a fitted effect of over 40% in size
Target sequence (Q9NUW8 whole entry, looked up): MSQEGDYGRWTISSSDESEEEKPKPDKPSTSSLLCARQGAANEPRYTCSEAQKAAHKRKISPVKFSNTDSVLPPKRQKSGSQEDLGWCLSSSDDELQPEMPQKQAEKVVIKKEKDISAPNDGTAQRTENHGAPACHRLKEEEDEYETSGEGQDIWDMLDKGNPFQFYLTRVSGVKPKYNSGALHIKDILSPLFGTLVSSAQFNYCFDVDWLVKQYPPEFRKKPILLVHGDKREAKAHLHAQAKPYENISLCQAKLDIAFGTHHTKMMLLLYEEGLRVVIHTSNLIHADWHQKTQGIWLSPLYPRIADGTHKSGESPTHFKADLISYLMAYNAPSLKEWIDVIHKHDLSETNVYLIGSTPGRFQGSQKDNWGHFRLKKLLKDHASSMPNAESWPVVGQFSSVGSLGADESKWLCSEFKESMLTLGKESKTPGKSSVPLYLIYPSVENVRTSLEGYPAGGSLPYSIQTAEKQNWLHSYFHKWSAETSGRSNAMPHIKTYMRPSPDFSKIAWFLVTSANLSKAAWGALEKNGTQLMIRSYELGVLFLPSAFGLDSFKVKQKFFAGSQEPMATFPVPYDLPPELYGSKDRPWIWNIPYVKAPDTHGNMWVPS
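Enzyme-compound mixtures sat 15 min at room temperature, followed by a 5 min reaction with 15 nM final substrate and 10 min with AlphaScreen beads. Recombinant human Tdp1 was used at 1 nM final.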
RORg inh: ROR gamma (mouse) transcription inhibition; P51450; Drosophila S2 Gal4-RORgamma UAS-luciferase reporter, 20 h; Potency, µM (series often up to 53.6 µM), inactives show top-dose activity change, negative = inhibition, most hits filed as inhibitors; 5.4% of 310,000 active; note: nearly all actives have a fitted effect of over 60% in size
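Luciferase reporter read in Schneider cells carrying Gal4-RORγ (mouse) and UAS-Photinus luciferase; cells given compound 1 h before 700 uM copper sulfate induction, then incubated 20 h at ambient temperature.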
Gal4-VP16 FLuc: Gal4-VP16 reporter inhibition counter-screen; 3.5% of 310,000 active; Drosophila S2 Gal4-VP16 UAS-luciferase, luminescence, 20 h; Potency, µM (series often up to 53.6 µM), inactives show at the top dose activity, negative = inhibition, actives largely listed as inhibitors; AID 2546;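 note: Gal4-VP16 expression switched on by copper sulfate through the metallothionein promoter; nearly all actives have a fitted effect of over 50% in size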
The depositor's hits bear a star; ? = inconclusive; . = no result shown; [ ] = remark or other dose. This is a sample that favours compounds with a hit; in the whole collection about 19% have one here. Calls come from the whole dose curve; as a rule, active = well fitted curve in the direction sought with a large enough effect; inconclusive = small, poorly fitted or top-dose-only effect, or another doubt; inactive = no such curve, though single readings can be large; an effect the other way counts as inactive or inconclusive. % is set by controls: 0 for no effect and ±100 for the full control effect; potency is the fitted concentration of half-maximal effect.

SMILES	TDP1 cell CPT	TDP1 cell noCPT	TDP1 block	RORg inh	Gal4-VP16 FLuc
CS(=O)(=O)c1ccc(-c2nnc(NC(=O)c3cccc(N4C(=O)CCC4=O)c3)o2)cc1	20%	-1%	0%	.	.
CCOc1ccc(N(CC(=O)Nc2ccccc2OCC)S(=O)(=O)c2c(C)noc2C)cc1	5.2µM*	3.3µM*	3%	-11%	-6%
COc1cc(C(O)c2nc(-c3cc4ccccc4o3)cs2)ccc1F (configuration not stated)	21µM*	23µM*	.	.	.
CC(NS(=O)(=O)c1ccc2c(c1)C(C)(C)C(=O)N2C)c1ccccc1 (configuration not stated)	-8%	-23%	.	-4%	?
Cc1ccc(-c2c(C#N)c(N)nc3c2CCCCC3)o1	?	-15%	-3%	0%	-3%
Cc1ccc(-c2c(C(=O)N/N=C/c3sccc3C)nnn2-c2nonc2N)cc1	-28%	?	2%	4.5µM*	5.6µM*
CCOC(=O)CCn1cnc2onc(-c3cc(OC)ccc3Cl)c2c1=O	22%	-13%	-1%	.	.
Cc1[nH]nc(N)c1-c1ccccc1	-5%	-9%	5%	25%	-9%
COc1ccccc1NS(=O)(=O)c1ccc(C(=O)N2CCCCCC2)cc1	18µM*	13µM*	1%	.	.
O=C(CCSCCC(=O)Nc1ccccc1F)Nc1ccccc1F	-2%	0%	1%	-4%	4%
CCCCCn1c(CNC(=O)c2cccs2)nc2ccccc21	?	?	8%	5%	2%
C[C@@H]1CC=C[C@H]2[C@H]1C(=O)N(Cc1ccccc1)[C@H]2c1ccc(C(F)(F)F)cc1	?	21µM*	0%	?	7%
Cc1ccc2sc(NC(=O)c3cccc(N4C(=O)CCC4=O)c3)nc2c1C	-10%	?	2%	8%	-16%
O=C(NC(c1ccccc1)c1ccsc1)C1CCN(Cc2ccc(Oc3ccccc3)cc2)CC1 (configuration not stated)	?	18µM*	.	.	.
Cc1ccc(OCCN2CCN(c3ncnc4sc(C)c(C)c34)CC2)cc1	3.7µM*	3.7µM*	4%	8.9µM*	3.5µM*
CCOC(=O)C1CCCN(S(=O)(=O)c2ccc(S(=O)(=O)N(CC)CC)cc2)C1 (configuration not stated)	2.9µM*	1.5µM*	3%	6.3µM*	4.5µM*
C/C(=N\Nc1nccnc1Cl)c1c(F)c(F)c(F)c(F)c1F	-1%	3%	5%	8.9µM*	?
CNC(=S)N1CCc2ccccc2C1	7%	13%	3%	-13%	5%
Fc1ccc(NC(=S)NCc2ccccc2Cl)cc1	0%	-4%	3%	7.1µM*	14µM*
N#CC(=Nc1ccccc1)c1ccccc1	-1%	-11%	.	.	.
Cc1csc2ncnc(NNC(=O)c3ccc(Cl)cc3)c12	?	10µM*	3%	1.8µM*	4.5µM*
CCOc1ccc2oc(-c3ccccc3)c(C(=O)N3CCN(C)CC3)c2c1	23µM*	?	1%	1%	4%
CC(=O)N(C)c1ccc(C(O)(C(F)(F)F)C(F)(F)F)cc1	-8%	?	5%	13µM*	-12%
CS(=O)(=O)N(CC(=O)Nc1ccc(CC#N)cc1)c1ccc(C23CC4CC(CC(C4)C2)C3)cc1	?	16µM*	3%	38%	?
COc1ccc2cc(C(=O)C3CCCN(C(=O)CSc4nnc(C)o4)C3)ccc2c1 (configuration not stated)	18µM*	21µM*	0%	23%	-2%
SMILES	TDP1 cell CPT	TDP1 cell noCPT	TDP1 block	RORg inh	Gal4-VP16 FLuc
CC(C)(C)C(=O)Nc1cc2c3c(c1)CC(=O)N3CCC2	3%	-10%	1%	1%	0%
S=c1nc(-c2ccc(Br)cc2)[nH]c2ccccc12	-18%	?	-10%	?	-4%
COc1ccc(C(=O)c2sc3nc(-c4ccccc4)ccc3c2N)cc1	-54%	-53%	2%	?	-18%
O=C(Nc1nnc(-c2cccs2)o1)c1cccc(F)c1	4.6µM*	7.3µM*	.	.	.
O=C(NCC1CCCO1)c1cn(-c2ccccc2)nc1-c1ccc(F)cc1 (configuration not stated)	-30%	-1%	1%	19%	11%
O=S(=O)(Nc1ccc(N2CCOCC2)cc1)c1ccc(Cl)s1	?	?	5%	6%	12%
CC1C(=O)Nc2ccc(S(=O)(=O)NCCc3ccc(Cl)cc3)cc2NC1=O (configuration not stated)	?	?	.	1%	0%
O=C(COC(=O)c1c2c(nc3ccccc13)/C(=C\c1ccco1)CC2)NC1CCCC1	16µM*	23µM*	.	.	.
COc1cccc(NC(=O)CN2C(=O)NC(C)(c3ccc(C)cc3)C2=O)c1 (configuration not stated)	5%	-23%	40µM*	74%	-23%
Cc1[nH]c2ccccc2c1C1=NNC(=Nc2ccc(F)cc2)SC1	?	?	5%	14%	-20%
COc1ccc(-c2ccc(C(=O)NC3CCCCC3)c3occc23)c(C)c1	21µM*	18µM*	.	.	.
CCCn1c(SCC(=O)Nc2nnc(CC)s2)nc2c1c(=O)n(C)c(=O)n2C	.	.	-5%	-18%	3%
CCC(=O)N1CCCc2cc(S(=O)(=O)N3CCC(C(=O)Nc4ccc(C#N)cc4)CC3)ccc21	18µM*	?	0%	.	.
CCOc1ccc(NC(=O)CSc2nnc(-c3cc(C)[nH]n3)n2N)cc1	5%	12%	1%	-15%	-10%
COc1ccc(-c2ccc(C(=O)NCc3ccc(N4CCN(C)CC4)cc3)c3occc23)c(C)c1	16µM*	16µM*	.	.	.
Cc1cccc(NC(=O)c2cccc([N+](=O)[O-])c2O)c1C	16µM*	13µM*	.	.	.
COc1cccc(NC(=O)CN(C)C(=O)/C=C/c2ccc(S(=O)(=O)N3CCCCCC3)cc2)c1	?	18µM*	.	.	.
CCOC(=O)CSc1nc2cc(C(=O)N3CCC(C(N)=O)CC3)ccc2c(=O)n1-c1ccccc1	-23%	-11%	-5%	-39%	-20%
CCCCc1ccc(-n2nnnc2SCC(=O)Nc2cc(OC)c([N+](=O)[O-])cc2C)cc1	?	18µM*	2%	9%	?
O=S(=O)(CCNCc1ccco1)NCc1ccccc1	4%	-2%	.	.	.
O=C(O)C1CCCCC1C(=O)Nc1ccc(Cl)cc1Cl (configuration not stated)	-12%	2%	6%	-4%	-7%

Screens deposited in PubChem by National Center for Advancing Translational Sciences (NCATS).
